Holding throughout (assay): DAPPL (digital affinity profiling via proximity ligation, sequencing); 10 mM Tris-HCl pH 7.5, 50 mM NaCl, 1 mM DTT, 4% glycerol, room temperature, 30 min; GST-TFs on glutathione beads, 16-mer random dsDNA library, 0.1% formaldehyde crosslink after washing; high values mean tight binding
The target in one experiment is T1, FLI1 (Homo sapiens, UniProt Q01543 1-452).
T1 sequence: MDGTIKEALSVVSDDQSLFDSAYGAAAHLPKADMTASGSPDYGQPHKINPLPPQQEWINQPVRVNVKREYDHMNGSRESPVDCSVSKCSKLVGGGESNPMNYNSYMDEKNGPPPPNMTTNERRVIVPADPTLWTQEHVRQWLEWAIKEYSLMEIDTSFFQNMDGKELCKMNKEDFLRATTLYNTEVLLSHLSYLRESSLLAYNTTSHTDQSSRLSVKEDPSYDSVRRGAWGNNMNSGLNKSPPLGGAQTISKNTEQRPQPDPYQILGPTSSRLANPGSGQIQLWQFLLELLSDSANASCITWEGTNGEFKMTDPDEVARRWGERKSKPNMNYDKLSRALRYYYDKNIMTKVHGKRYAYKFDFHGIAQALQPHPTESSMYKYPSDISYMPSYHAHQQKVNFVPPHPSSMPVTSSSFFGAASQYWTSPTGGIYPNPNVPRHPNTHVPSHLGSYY
Particulars: protein: recombinant; tags: N-terminal GST; dsDNA, one strand shown. The method in brief: (§1)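 Pools were built from human transcription factors expressed in yeast as GST fusions, captured on glutathione beads and DNA-barcoded, along with a tag-only sample. Incubation with 200 nmole of a 16-mer random double-stranded DNA library lasted 30 min at room temperature in Tris/NaCl/DTT/glycerol buffer, and was followed by washing, 0.1% formaldehyde crosslinking, proximity ligation, PCR amplification and Illumina NextSeq500 sequencing. Binding signal is the quotient of each hexamer's read frequency for a factor and its frequency for the tag-only sample.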

The next experiment addresses T2, ELK1 (Homo sapiens, UniProt P19419 1-428).
T2 sequence: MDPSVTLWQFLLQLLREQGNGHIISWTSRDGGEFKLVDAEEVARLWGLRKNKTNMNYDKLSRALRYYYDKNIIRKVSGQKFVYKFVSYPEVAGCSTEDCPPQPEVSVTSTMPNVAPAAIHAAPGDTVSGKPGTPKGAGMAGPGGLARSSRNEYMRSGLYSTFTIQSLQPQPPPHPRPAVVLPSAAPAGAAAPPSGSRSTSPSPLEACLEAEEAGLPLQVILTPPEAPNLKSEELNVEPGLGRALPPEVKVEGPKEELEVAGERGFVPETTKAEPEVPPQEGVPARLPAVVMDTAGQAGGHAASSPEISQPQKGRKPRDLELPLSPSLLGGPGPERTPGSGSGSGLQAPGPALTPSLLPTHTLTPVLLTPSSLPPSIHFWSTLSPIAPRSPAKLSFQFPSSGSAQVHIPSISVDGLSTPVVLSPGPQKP
Particulars: protein: recombinant; tags: N-terminal GST; dsDNA, one strand shown. In short, it runs like this: as §1

Another experiment deals with T3, GABPA (Homo sapiens, UniProt Q06546 1-454).
T3 sequence: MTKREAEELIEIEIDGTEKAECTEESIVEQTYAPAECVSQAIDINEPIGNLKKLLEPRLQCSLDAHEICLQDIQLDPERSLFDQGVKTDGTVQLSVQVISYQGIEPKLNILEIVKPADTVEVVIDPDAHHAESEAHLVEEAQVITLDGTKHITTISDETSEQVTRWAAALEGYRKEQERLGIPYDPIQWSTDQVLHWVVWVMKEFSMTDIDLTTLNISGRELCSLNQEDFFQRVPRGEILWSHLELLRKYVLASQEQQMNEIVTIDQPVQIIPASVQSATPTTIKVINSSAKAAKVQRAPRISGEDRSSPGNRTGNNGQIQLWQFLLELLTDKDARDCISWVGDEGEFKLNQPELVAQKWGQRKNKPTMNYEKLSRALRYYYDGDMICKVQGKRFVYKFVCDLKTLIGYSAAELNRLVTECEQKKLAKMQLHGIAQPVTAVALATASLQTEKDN
Particulars: protein: recombinant; tags: N-terminal GST; dsDNA, one strand shown. In short, it runs like this: as §1

Another experiment concerns the target T4, ERG (Homo sapiens, UniProt P11308 1-479).
T4 sequence: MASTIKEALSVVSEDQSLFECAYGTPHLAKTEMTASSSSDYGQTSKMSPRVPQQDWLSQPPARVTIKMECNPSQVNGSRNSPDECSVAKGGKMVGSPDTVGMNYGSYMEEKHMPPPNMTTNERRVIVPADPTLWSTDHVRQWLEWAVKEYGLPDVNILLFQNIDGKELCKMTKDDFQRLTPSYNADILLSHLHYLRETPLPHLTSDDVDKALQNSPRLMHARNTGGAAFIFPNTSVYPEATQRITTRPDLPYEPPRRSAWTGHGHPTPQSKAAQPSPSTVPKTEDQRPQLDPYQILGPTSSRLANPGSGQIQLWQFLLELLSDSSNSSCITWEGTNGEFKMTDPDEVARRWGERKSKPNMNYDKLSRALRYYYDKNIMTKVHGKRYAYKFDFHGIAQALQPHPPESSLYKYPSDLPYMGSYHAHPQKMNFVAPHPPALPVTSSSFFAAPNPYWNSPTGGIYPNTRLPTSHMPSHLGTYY
Particulars: protein: recombinant; tags: N-terminal GST; dsDNA, one strand shown. In short, it runs like this: as §1

The next experiment concerns the target ELF1 (Homo sapiens, UniProt P32519 1-619). Particulars: protein: recombinant; tags: N-terminal GST; dsDNA, one strand shown. In short, it runs like this:
as §1

Another experiment deals with T5, EHF (Homo sapiens, UniProt Q9NZC4 1-300).
T5 sequence: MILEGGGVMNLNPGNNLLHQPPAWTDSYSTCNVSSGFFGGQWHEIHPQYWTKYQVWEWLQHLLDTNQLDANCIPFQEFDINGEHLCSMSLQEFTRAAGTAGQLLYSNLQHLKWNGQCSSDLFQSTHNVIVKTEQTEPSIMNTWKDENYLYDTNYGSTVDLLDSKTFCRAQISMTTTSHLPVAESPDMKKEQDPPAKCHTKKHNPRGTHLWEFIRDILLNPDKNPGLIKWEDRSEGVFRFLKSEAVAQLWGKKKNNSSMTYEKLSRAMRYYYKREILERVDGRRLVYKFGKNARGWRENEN
Particulars: protein: recombinant; tags: N-terminal GST; dsDNA, one strand shown. The method in brief: as §1

For another experiment, the target named is SPI1 (Homo sapiens, UniProt P17947 1-270). Particulars: protein: recombinant; tags: N-terminal GST; dsDNA, one strand shown. In short, it runs like this: as §1
The next experiment has as its target SPIB (Homo sapiens, UniProt Q01892 1-262). Particulars: protein: recombinant; tags: N-terminal GST; dsDNA, one strand shown. The method in brief: as §1
A further experiment deals with T6, ELK3 (Homo sapiens, UniProt P41970 1-407).
T6 sequence: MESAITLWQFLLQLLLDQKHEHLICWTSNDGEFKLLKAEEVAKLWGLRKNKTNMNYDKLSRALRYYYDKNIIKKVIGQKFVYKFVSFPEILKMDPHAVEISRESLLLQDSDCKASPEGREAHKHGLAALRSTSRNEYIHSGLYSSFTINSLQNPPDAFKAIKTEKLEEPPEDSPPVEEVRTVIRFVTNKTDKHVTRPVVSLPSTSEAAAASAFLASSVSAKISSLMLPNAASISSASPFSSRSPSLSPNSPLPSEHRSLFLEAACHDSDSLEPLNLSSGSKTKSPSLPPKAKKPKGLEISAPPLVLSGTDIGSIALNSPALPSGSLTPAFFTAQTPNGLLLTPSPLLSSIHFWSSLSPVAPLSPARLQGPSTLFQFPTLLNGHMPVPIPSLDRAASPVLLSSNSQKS
Particulars: protein: recombinant; tags: N-terminal GST; dsDNA, one strand shown. The method in brief: as §1

A further experiment concerns the target T7, FEV (Homo sapiens, UniProt Q99581 1-238).
T7 sequence: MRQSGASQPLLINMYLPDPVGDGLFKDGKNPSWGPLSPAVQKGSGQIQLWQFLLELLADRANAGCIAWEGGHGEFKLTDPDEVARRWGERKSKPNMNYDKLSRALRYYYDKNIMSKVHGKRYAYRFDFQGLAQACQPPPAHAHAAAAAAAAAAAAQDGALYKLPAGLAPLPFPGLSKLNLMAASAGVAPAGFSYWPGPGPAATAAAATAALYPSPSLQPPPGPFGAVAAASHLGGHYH
Particulars: protein: recombinant; tags: N-terminal GST; dsDNA, one strand shown. The method in brief:
as §1

A further experiment addresses ETV5 (Homo sapiens, UniProt P41161 1-510). Particulars: protein: recombinant; tags: N-terminal GST; dsDNA, one strand shown. The method in brief: as §1
The target in the next experiment is HSF1 (Homo sapiens, UniProt Q00613 1-529). Particulars: protein: recombinant; tags: N-terminal GST; chain copies: 3; dsDNA, one strand shown. In short, it runs like this: as §1
A further experiment deals with T8, SPIC (Homo sapiens, UniProt Q8N5J4 1-248).
T8 sequence: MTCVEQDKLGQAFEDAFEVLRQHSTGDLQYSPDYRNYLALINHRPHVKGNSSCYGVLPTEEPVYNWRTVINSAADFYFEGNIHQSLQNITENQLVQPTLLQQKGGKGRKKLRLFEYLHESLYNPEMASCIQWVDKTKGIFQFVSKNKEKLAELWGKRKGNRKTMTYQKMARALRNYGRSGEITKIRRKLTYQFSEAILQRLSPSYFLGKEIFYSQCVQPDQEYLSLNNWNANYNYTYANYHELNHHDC
Particulars: protein: recombinant; tags: N-terminal GST; dsDNA, one strand shown. The method in brief:
as §1

A further experiment addresses ELF4 (Homo sapiens, UniProt Q99607 1-663). Particulars: protein: recombinant; tags: N-terminal GST; dsDNA, one strand shown. In short, it runs like this:
as §1

For a further experiment, the target named is T9, ELK4 (Homo sapiens, UniProt P28324-2 1-405).
T9 sequence: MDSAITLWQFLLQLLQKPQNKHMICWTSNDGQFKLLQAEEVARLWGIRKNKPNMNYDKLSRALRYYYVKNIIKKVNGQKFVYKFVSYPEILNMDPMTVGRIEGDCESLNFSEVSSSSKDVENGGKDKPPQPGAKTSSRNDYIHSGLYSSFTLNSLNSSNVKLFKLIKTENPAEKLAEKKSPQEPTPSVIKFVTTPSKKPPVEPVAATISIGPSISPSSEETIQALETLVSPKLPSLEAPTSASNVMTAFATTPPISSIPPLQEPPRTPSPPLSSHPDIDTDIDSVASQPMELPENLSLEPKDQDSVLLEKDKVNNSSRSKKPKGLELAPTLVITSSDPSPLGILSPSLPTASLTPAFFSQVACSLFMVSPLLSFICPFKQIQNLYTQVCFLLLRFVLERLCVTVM
Particulars: protein: recombinant; tags: N-terminal GST; dsDNA, one strand shown. The method in brief:
as §1

For a further experiment, the target named is T10, ETV2 (Homo sapiens, UniProt O00321 1-342).
T10 sequence: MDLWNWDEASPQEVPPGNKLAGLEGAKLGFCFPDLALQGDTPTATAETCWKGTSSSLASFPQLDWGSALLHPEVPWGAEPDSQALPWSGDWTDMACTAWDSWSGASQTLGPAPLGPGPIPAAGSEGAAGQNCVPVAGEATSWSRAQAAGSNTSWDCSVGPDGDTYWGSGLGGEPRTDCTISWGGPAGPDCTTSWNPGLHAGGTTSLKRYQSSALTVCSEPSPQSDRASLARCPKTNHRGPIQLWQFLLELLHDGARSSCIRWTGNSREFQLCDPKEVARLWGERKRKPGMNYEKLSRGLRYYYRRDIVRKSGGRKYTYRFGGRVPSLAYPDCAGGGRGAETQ
Particulars: protein: recombinant; tags: N-terminal GST; dsDNA, one strand shown. The method in brief:
as §1

In the next experiment the target is T11, ELF3 (Homo sapiens, UniProt P78545 1-371).
T11 sequence: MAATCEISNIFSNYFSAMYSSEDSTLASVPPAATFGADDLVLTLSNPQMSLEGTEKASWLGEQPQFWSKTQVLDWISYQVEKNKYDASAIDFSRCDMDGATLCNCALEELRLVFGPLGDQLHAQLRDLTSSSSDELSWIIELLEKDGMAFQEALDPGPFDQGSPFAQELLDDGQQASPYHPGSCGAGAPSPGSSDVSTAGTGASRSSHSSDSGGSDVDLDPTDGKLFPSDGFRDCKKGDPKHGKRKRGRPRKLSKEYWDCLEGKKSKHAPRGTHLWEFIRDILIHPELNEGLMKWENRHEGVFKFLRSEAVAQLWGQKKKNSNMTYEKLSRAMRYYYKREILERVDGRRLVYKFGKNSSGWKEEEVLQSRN
Particulars: protein: recombinant; tags: N-terminal GST; dsDNA, one strand shown. In short, it runs like this:
as §1

A further experiment addresses CRX (Homo sapiens, UniProt O43186 1-299). Particulars: protein: recombinant; tags: N-terminal GST; dsDNA, one strand shown. The method in brief: as §1
For the next experiment, the target named is ETV1 (Homo sapiens, UniProt P50549 1-477). Particulars: protein: recombinant; tags: N-terminal GST; dsDNA, one strand shown. In short, it runs like this: as §1
Sequence of ETV1 (P50549 whole entry): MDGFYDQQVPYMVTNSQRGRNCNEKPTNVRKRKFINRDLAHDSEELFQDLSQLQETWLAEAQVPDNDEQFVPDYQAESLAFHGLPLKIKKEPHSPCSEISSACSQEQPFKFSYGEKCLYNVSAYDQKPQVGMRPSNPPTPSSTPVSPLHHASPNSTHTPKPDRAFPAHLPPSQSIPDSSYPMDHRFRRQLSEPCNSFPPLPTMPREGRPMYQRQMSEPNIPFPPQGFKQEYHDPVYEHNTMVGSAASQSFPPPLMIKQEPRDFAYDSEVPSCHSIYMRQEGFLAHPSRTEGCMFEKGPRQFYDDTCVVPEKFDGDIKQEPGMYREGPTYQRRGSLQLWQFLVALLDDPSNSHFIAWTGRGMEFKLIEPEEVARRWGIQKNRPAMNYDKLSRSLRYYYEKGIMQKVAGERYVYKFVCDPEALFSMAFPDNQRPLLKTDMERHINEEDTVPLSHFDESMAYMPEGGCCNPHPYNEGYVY

Sequence of ELF4 (Q99607 whole entry): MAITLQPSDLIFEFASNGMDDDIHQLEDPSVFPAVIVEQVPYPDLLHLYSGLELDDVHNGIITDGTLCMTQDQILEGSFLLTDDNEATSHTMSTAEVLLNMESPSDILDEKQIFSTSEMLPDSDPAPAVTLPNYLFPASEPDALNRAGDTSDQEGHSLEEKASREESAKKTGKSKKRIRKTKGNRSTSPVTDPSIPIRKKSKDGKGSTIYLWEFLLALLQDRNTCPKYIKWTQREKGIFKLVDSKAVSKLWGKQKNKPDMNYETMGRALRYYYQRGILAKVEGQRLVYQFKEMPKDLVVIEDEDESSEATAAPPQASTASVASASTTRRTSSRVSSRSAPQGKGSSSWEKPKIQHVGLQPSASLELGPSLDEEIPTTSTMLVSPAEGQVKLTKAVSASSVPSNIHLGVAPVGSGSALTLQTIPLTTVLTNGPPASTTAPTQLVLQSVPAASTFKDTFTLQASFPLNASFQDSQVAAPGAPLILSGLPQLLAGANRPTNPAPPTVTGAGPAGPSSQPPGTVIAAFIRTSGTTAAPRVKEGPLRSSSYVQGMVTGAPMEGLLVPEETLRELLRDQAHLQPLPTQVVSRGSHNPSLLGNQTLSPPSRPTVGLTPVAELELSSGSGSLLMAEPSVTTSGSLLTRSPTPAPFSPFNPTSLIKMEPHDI
Sequence of ETV5 (P41161 whole entry): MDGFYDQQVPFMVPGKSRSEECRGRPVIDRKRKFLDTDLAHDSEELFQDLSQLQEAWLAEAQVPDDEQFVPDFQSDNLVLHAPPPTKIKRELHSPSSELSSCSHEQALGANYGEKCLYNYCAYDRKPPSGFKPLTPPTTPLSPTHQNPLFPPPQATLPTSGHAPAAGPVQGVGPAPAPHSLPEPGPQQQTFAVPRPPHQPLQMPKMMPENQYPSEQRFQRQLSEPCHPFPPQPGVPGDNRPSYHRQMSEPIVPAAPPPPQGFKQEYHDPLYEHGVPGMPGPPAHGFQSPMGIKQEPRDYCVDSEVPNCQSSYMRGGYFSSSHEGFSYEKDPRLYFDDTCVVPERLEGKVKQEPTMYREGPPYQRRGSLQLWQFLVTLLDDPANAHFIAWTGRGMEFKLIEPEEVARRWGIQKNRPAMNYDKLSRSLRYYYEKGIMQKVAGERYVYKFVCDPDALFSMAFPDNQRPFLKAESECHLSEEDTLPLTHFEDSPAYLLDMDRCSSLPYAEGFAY
Sequence of ELF1 (P32519 whole entry): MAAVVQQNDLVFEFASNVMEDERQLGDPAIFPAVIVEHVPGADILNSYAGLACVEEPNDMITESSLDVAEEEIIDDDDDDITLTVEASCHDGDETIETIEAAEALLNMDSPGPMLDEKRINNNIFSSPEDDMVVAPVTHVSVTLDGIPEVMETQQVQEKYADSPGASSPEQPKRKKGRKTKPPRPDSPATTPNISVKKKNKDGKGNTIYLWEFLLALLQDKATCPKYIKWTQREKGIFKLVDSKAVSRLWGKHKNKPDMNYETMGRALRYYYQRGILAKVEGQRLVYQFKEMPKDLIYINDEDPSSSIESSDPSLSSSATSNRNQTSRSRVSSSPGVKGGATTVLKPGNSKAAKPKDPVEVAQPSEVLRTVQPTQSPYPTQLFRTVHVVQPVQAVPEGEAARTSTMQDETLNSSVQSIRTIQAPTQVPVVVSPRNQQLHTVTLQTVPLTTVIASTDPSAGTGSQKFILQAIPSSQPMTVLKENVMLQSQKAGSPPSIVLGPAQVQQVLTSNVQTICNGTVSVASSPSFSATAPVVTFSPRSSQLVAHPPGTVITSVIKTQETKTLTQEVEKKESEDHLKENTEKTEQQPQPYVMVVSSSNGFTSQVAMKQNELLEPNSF
Sequence of CRX (O43186 whole entry): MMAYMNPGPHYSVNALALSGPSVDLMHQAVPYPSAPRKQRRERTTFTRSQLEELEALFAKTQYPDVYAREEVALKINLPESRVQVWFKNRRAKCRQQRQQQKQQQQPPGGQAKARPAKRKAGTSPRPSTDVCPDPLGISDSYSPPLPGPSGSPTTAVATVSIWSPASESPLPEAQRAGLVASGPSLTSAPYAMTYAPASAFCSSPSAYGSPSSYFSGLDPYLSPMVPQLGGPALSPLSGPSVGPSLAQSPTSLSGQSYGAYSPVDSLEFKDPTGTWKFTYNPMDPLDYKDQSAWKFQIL
Sequence of HSF1 (Q00613 whole entry): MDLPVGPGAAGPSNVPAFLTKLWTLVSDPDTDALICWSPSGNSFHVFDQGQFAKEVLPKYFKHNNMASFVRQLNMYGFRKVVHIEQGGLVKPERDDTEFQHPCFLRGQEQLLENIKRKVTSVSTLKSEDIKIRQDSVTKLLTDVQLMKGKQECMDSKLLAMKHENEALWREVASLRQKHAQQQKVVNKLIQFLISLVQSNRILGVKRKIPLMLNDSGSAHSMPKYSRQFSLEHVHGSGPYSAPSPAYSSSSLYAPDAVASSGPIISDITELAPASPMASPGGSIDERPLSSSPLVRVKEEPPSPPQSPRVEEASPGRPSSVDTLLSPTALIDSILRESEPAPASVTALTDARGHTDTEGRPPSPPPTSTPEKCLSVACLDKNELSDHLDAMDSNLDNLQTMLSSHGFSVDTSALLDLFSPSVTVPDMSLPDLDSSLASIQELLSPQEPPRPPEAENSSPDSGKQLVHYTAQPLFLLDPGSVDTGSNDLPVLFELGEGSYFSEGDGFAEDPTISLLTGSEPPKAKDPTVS
Sequence of SPIB (Q01892 whole entry): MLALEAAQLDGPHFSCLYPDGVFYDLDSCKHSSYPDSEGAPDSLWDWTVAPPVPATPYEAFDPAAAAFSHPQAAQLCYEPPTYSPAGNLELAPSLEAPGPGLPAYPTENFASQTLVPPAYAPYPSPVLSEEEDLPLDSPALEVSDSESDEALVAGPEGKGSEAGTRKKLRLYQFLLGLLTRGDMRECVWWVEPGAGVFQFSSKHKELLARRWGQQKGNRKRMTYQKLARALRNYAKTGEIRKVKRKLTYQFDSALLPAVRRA

Consider AACTTC, for which the binding signal is 2.4 fold enrichment (6-mer frequency, TF over GST control) with FLI1; 2.53 fold enrichment (6-mer frequency, TF over GST control) in the experiment with ELK1; 2.41 fold enrichment (6-mer frequency, TF over GST control) with GABPA; 2.73 fold enrichment (6-mer frequency, TF over GST control) with ERG; 2.47 fold enrichment (6-mer frequency, TF over GST control) in the experiment with ELF1; 2.5 fold enrichment (6-mer frequency, TF over GST control) in the experiment with EHF. Moreover, the binding signal in the experiment with SPI1 is 3.04 fold enrichment (6-mer frequency, TF over GST control); with SPIB, 2.77 fold enrichment (6-mer frequency, TF over GST control); with ELK3 it was 2.72 fold enrichment (6-mer frequency, TF over GST control); with FEV it was 3.12 fold enrichment (6-mer frequency, TF over GST control); with ETV5, 2.71 fold enrichment (6-mer frequency, TF over GST control); in the experiment with HSF1, 2.02 fold enrichment (6-mer frequency, TF over GST control). In addition, the binding signal with SPIC was 2.83 fold enrichment (6-mer frequency, TF over GST control); with ELF4, 2.44 fold enrichment (6-mer frequency, TF over GST control); with ELK4, 2.34 fold enrichment (6-mer frequency, TF over GST control); in the experiment with ETV2, 2.52 fold enrichment (6-mer frequency, TF over GST control); with ELF3, 2.39 fold enrichment (6-mer frequency, TF over GST control); in the experiment with CRX, 1.45 fold enrichment (6-mer frequency, TF over GST control). In addition, the binding signal with ETV1 is 2.6 fold enrichment (6-mer frequency, TF over GST control).

Values taken from article PMC7862700, “An all-to-all approach to the identification of sequence-specific readers for epigenetic DNA modifications on cytosine”.
